Hits are enriched below; roughly 1.1% of the tested compounds scored in any of these assays.
OPRM1-OPRD1 inv = inverse agonists of human mu-delta opioid receptor heterodimerization. cell-based MOR-DOR heterodimer luminescence, inverse agonism. inhibition, % at 9.3 µM. 340,000 compounds, 0.21% hits. AID 504357. P35372+P41143; in the data active means inhibition above about 22%, passing the limit was not always enough;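 further: 0% = cells with DMSO and 100% = wells without cells with DMSO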
MOR-DOR ag-1 = OPRM1-OPRD1 heterodimerization agonism; cells, luminescence; activation, % at 9.3 µM; 340,000 compounds, 0.3% hits;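 further: 0% = vehicle-treated cells and 100% = reference agonist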
HTR5A ag ctr = counter-screen for OPRM1-OPRD1 agonists: human HTR5A agonism | HTR5A agonist assay, luminescence, cell-based | P47898 | activation, % at 9.3 µM | 340,000 compounds, 0.61% hits | AID 504692; in the data active means activation mostly above about 9.5%, no sharp cut-off; inactive means mostly below about 7.6%;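 further: 0% = cells with vehicle only and 100% = reference agonist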
HTR5A inv ag = HTR5A inverse agonism, opioid heterodimer counter-screen | P47898 | 340,000 compounds, 0.083% hits | AID 504634 | inhibition, % at 9.3 µM | HTR5A cell line, luminescence; in the data active means inhibition mostly above about 23%, no sharp cut-off; inactive means mostly below about 18%;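 further: 0% = cells with DMSO and 100% = no-cell wells with DMSO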
MOR-DOR ag-2 = counter-screen for HTR5A agonists: OPRM1-OPRD1 heterodimerization agonism; shares compounds with HTR5A ag ctr; activation, % at 9.3 µM; U2OS counter-screen cells, complementation luminescence, 3 h; AID 504913; 800 compounds, 13% hits
HTR5A ag conf = HTR5A (human) agonism, confirmation | HTR5A agonist cell assay, luminescence | AID 504915 | shares compounds with HTR5A ag ctr | 800 compounds, 17% hits | activation, % at 9.3 µM; in the data active means activation above about 17%;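 further: 0% = cells with vehicle only and 100% = full reference agonist response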
Starred values were filed as active, the others as inactive; / = no result shown. Unless noted, no stated cut-off is given here; in the data, active means activation above about 18%; inactive means the rest.

SMILES	OPRM1-OPRD1 inv	MOR-DOR ag-1	HTR5A ag ctr	HTR5A inv ag	MOR-DOR ag-2	HTR5A ag conf
Cc1cccc(C)c1NC(=O)CN1CCN(C(=O)CNC(=O)c2ccc(N3CCCC3=O)cc2)CC1	8	-2	-4	10	/	/
CC(C)C[C@H]1CN=C(Nc2ccccc2)N1CC1CCC(C(C)(C)C)CC1 (stereo partly drawn)	-63	11	-3	7	/	/
CN1C[C@H](C(=O)NC2(C)OC3(O)[C@@H]4CCCN4C(=O)[C@H](Cc4ccccc4)N3C2=O)CC2c3cccc4[nH]cc(c34)C[C@H]21 (stereo partly drawn)	-9	2	32*	-115	5	63*
Cc1cc(C)cc(OCC(=O)Nc2nc(-c3ccccn3)cs2)c1	-11	2	21*	-30	0	64*
CC(C)c1ccc(-c2nnn(Cc3nc4ccccc4s3)n2)cc1	-18	4	21*	2	3	1
C/C(=N/N1CCN(Cc2ccccc2)CC1)c1ccc(Br)cc1	3	-1	4	-10	/	/
CCN(CC)c1ccc(-c2nn3c(-c4n[nH]c5c4CCC5)nnc3s2)cc1	9	-2	16*	-18	9	9
CCCn1c(CCC(=O)O)nc2cc(S(N)(=O)=O)ccc21	13	-3	6	16	/	/
CNc1c2cccc(C)c2nc2c(C(=O)NCCN(C)C)cccc12	2	0	-1	6	/	/
CC1Cc2ccccc2N1C(=O)COC(=O)c1ccc(Cl)c(S(=O)(=O)N2CCOCC2)c1 (stereo not drawn)	-3	1	24*	-89	3	-1
COc1ccc(C(=O)O)cc1NC(=S)NC(=O)c1ccc(-c2ccc(Cl)cc2)o1	20	-4	-1	9	/	/
CCCCCCCCOC(=O)CCc1c(C)[nH]c(=S)[nH]c1=O	-31	5	15*	-62	4	7
O=C(NCCCNC(=O)c1ccc(F)cc1)c1ccc(F)cc1	7	-2	1	-5	/	/
CN(c1ccc(OCC(=O)N2CCCC2)cc1)S(=O)(=O)c1ccc(Cl)cc1	11	-3	17*	-41	1	-2
Cc1nnc(NC(=O)c2ccc(S(=O)(=O)N(C)Cc3ccccc3)cc2)o1	16	-3	-4	8	/	/
O=C(NCCCN1CCCC1=O)c1ccc2c(c1)NC(=O)C(N1CCOCC1)S2 (stereo not drawn)	10	-2	0	-3	/	/
CN1CCN(c2ccc(S(=O)(=O)N3CCOCC3)cc2NC(=O)CSCc2ccccc2)CC1	18	-4	-5	16	/	/
CC(CC(=O)NNC(=O)c1ccncc1)c1ccccc1 (stereo not drawn)	4	-1	2	2	/	/
CCn1c(N2CCN(C(=S)NC)CC2)nc2ccccc21	7	-1	24*	-24	2	2
O=C(CCC(=O)OCc1ccc([N+](=O)[O-])cc1)Nc1ccccc1Cl	19	-4	-6	14	/	/
Cc1ccc(Cl)cc1-n1c(SCC(=O)NCCC2=CCCCC2)nc2n[nH]c(C)c2c1=N	-10	2	3	5	/	/
Cc1ccc(NC(=O)CCS(=O)(=O)c2cc3[nH]c(=O)c(=O)[nH]c3cc2C)cc1	3	-1	5	16	/	/
CCn1c(N2CCN(S(=O)(=O)c3ccc(Cl)cc3)CC2)nc2ccccc21	-20	4	16*	-41	3	-1
CCOC(=O)c1c(CSC(=N)N)n(C)c2cc(Br)c(OC(C)=O)cc12	6	-1	4	16	/	/
O=C(NCc1ccco1)c1cc(C(=O)C2CC2)c[nH]1	8	-2	17*	-44	0	6
Cc1ccc(Cl)cc1NC(=O)c1cc2ccccc2cc1O	-41	8	22*	2	5	16
O=C(c1ccc(Cl)c(S(=O)(=O)N2CCCC2)c1)N1CCN(c2ccccc2F)CC1	-10	2	21*	-68	-3	-8
Cc1nc(NC(=O)CSc2ccc(-c3nc4ccccc4[nH]3)cn2)sc1C	-42	6	17*	-21	3	3
Cc1ccc(OCCn2c(CCNC(=O)C(C)C)nc3ccccc32)cc1	13	-2	20*	-55	5	11

High-throughput results: PubChem, The Scripps Research Institute Molecular Screening Center
